Results on nine compounds are retold here after PubChem BioAssay (EPA / NIEHS).

Calls of active or inactive are those of the source. How the source made its calls: active means hit-call score of the fitted dose curve at least 0.9, where 1 is the maximum; inactive means score below 0.9.

Read-out in experiment [1]: Collagen I, COL1A1 (gene 1277)
The experiment can be described thus: BSK_MyoF_CollagenI: BioMAP Diversity Plus: MyoF Assay for Collagen I Biomarker Activity (AID 2284238). As to conditions: primary human lung fibroblasts. The gist of the method: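 Measured by ELISA: Collagen I from human lung fibroblasts 24 h after compound addition, analysed for signal gain with DMSO as baseline; overt toxicity read from SRB staining of parallel cultures at the same time.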

Read-out in experiment [2]: Collagen III, COL3A1 (gene 1281)
The experiment can be described thus: BSK_MyoF_CollagenIII: BioMAP Diversity Plus: MyoF Assay for Collagen III Biomarker Activity (AID 2284239). As to conditions: primary human lung fibroblasts. The method in brief:
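Multiplexed cell assay in lung fibroblasts, harvested at 24 h post-dose. Collagen III detected by ELISA, with positive-direction fitting relative to DMSO vehicle.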

Read-out in experiment [3]: Interleukin 17F (IL17F), IL17F (gene 112744)
The experiment can be described thus: BSK_BT_xIL17F: BioMAP Diversity Plus: BT Assay for Interleukin 17F (IL17F) Biomarker Activity (AID 2284243). As to conditions: primary human B cells with PBMC. The gist of the method:
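Luminex readout of IL-17F secretion, 24 h; cells: human B cells with PBMC; positive-direction analysis, DMSO control.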

Read-out in experiment [4]: Basic fibroblast growth factor (bFGF), FGF2 (gene 2247)
The experiment can be described thus: BSK_MyoF_bFGF: BioMAP Diversity Plus: MyoF Assay for Basic fibroblast growth factor (bFGF) Biomarker Activity (AID 2284246). As to conditions: primary human lung fibroblasts. The gist of the method:
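Human lung fibroblasts were dosed with chemicals and bFGF was quantified by ELISA 24 h later. Activity was fitted in the gain-of-signal direction relative to DMSO as negative control and baseline. Parallel SRB total-protein staining tracked overt cytotoxicity.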

Read-out in experiment [5]: Collagen IV, COL4A1 (gene 1282)
The experiment can be described thus: BSK_MyoF_CollagenIV: BioMAP Diversity Plus: MyoF Assay for Collagen IV Biomarker Activity (AID 2284247). As to conditions: primary human lung fibroblasts. The method in brief: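 Primary human lung fibroblasts were exposed to test chemicals and sampled 24 h after dosing. Collagen IV levels were measured by ELISA and fitted in the positive direction against DMSO as negative control and baseline.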

Read-out in experiment [6]: Plasminogen activator inhibitor-1 (PAI1), SERPINE1 (gene 5054)
Description: BSK_MyoF_PAI1: BioMAP Diversity Plus: MyoF Assay for Plasminogen activator inhibitor-1 (PAI1) Biomarker Activity (AID 2284256).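 On outcome: PAI-1 protein level measured by ELISA in fibroblast cultures; PAI-1 read 24 h after compound addition.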 As to conditions: primary human lung fibroblasts. The gist of the method:
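In this multiplexed primary-cell system, fibroblasts from human lung received compound for 24 h before ELISA detection of PAI-1; overt toxicity was checked by SRB (0.1%, TCA-fixed, 560 nm) in parallel wells.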

Read-out in experiment [7]: Interleukin-8 (IL8), CXCL8 (gene 3576)
The experiment can be described thus: BSK_MyoF_IL8: BioMAP Diversity Plus: MyoF Assay for Interleukin-8 (IL8) Biomarker Activity (AID 2284261). As to conditions: primary human lung fibroblasts. The method in brief: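 DMSO-normalised, upward-fitted IL-8 ELISA signal; human lung fibroblasts, 24 h chemical treatment.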

Read-out in a further experiment: Decorin, DCN (gene 1634)
The experiment can be described thus: BSK_MyoF_Decorin: BioMAP Diversity Plus: MyoF Assay for Decorin Biomarker Activity (AID 2284265). As to conditions: primary human lung fibroblasts. The method in brief:
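In this multiplexed fibroblast system, secreted or surface decorin is detected by ELISA one day after dosing, with increases scored against the DMSO vehicle.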

A short description of experiment [8]: BSK_MyoF_SRB: Viability Assessment in the BioMAP Diversity Plus: MyoF Assay (AID 2284267).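 Further: total protein by SRB absorbance in parallel cultures as cytotoxicity measure; cells assessed 24 h after compound addition.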 As to conditions: primary human lung fibroblasts. The method in brief: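 Human lung fibroblasts dosed with chemical and assessed 24 h later for overt cytotoxicity in parallel cultures. Total protein quantified by sulforhodamine B staining (0.1% SRB after 10% TCA fixation), read at 560 nm, analysed in positive direction versus DMSO baseline.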

Read-out in experiment [9]: TIMP metallopeptidase inhibitor 1 (TIMP1), TIMP1 (gene 7076)
Description: BSK_MyoF_TIMP1: BioMAP Diversity Plus: MyoF Assay for TIMP metallopeptidase inhibitor 1 (TIMP1) Biomarker Activity (AID 2284269). As to conditions: primary human lung fibroblasts. The gist of the method:
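ELISA read-out of TIMP-1 from primary human lung fibroblast cultures 24 h after compound dosing; gain of signal relative to DMSO vehicle baseline defines activity.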

In the case of `CCCCCCCCCCCCCCCC[N+](C)(C)CC`, the AC50 in [1] was 0.64 µM (active); in experiment [2] it was 0.967 µM (active); in experiment [3], 2.28 µM (active); in experiment [4] it was 8.45 µM (active); in experiment [5], 3.25 µM (active); in experiment [6], 2.65 µM (active). Further, the AC50 with Decorin, DCN (gene 1634) is 5.5 µM (active); in [8] it was 1.39 µM (active); in [9] it was 2.73 µM (active). Besides, in [7], the outcome was inactive.
For the compound `CC1OC1C1CCC2(C)OC2C1` (stereo not drawn), the outcome in experiment [1], in experiment [2], in experiment [3], in experiment [4], in [5] and in [6] was inactive. In addition, the outcome in [7] was “inactive”; with Decorin, DCN (gene 1634), “inactive”; in experiment [8] it was “inactive”; in experiment [9], “inactive”.
On to `CCO[Si](CCCN=C=O)(OCC)OCC`, for which the outcome in experiment [1], in experiment [2], in experiment [3], in [4], in experiment [5] and in [6] was inactive. Moreover, the outcome in experiment [7] is “inactive”; in the experiment with Decorin, DCN (gene 1634), “inactive”; in experiment [8], “inactive”; in experiment [9] it was “inactive”.
Consider `O=c1c2ccccc2oc2ccccc12`, for which the result in [1], in experiment [2], in experiment [4], in experiment [5], in [6] and in [7] was inactive. The outcome is “inactive” with Decorin, DCN (gene 1634); “inactive” in [8]; “inactive” in experiment [9]. Also, the half-maximal activity concentration (AC50) in [3] was 3.97 µM (active).
Take `C=CC=CC=CCCCCC`: the result in experiment [1], in experiment [2], in [4], in experiment [5], in [6] and in experiment [7] was inactive. Besides, the outcome is “inactive” with Decorin, DCN (gene 1634); “inactive” in experiment [8]; “inactive” in experiment [9]. For the same compound, the AC50 in experiment [3] was 7.28 µM (active).
On to `CCCCC/C=C\C/C=C\CCCCCCCC(=O)OC`, for which the AC50 in experiment [1] is 27.1 µM (active); in [2], 20 µM (active); in experiment [3], 25.2 µM (active). Moreover, the outcome was “inactive” in experiment [4]; “inactive” in experiment [5]; “inactive” in experiment [6]; “inactive” in experiment [7]; “inactive” with Decorin, DCN (gene 1634); “inactive” in experiment [8]. In experiment [9], the outcome was inactive.
With `COCc1c(C(C)C)nc(C(C)C)c(/C=C/[C@@H](O)C[C@@H](O)CC(=O)O)c1-c1ccc(F)cc1`, the AC50 in experiment [1] was 9.2 µM (active); in experiment [2], 0.867 µM (active); in [3], 0.57 µM (active); in experiment [6], 0.15 µM (active). For the same compound, the outcome in [4] is “inactive”; in [5], “inactive”; with Decorin, DCN (gene 1634), “inactive”; in [9] it was “inactive”.
As to `C/C=C\C/C=C/CCCCCCCCOC(C)=O`, the outcome in experiment [1] is “inactive”; in [2], “inactive”; in experiment [4], “inactive”; in experiment [5], “inactive”; in experiment [7] it was “inactive”; with Decorin, DCN (gene 1634), “inactive”. The result in experiment [8] and in [9] was inactive. For the same compound, the AC50 in experiment [3] was 25.5 µM (active); in [6] it was 20 µM (active).
Turning to `CCCCNc1ccc(NCCCC)c2c1C(=O)c1ccccc1C2=O`, the result in experiment [1], in experiment [2], in experiment [3], in experiment [4], in experiment [5] and in experiment [6] was inactive. Besides, the outcome in [7] was “inactive”; with Decorin, DCN (gene 1634), “inactive”; in experiment [8] it was “inactive”; in experiment [9], “inactive”.
